Reference: the supplement of paper PMC13380429

Test system: Vero E6 infected with SARS-CoV-2
Test: inhibition of SARS-CoV-2 cytopathic effect; higher = more antiviral protection, active = above 15
Conditions: 48 h

Measured: inhibition of SARS-CoV-2 cytopathic effect

O=C1C[C@@H]2OCC=C3CN4CC[C@]56c7ccccc7N1[C@H]5[C@H]2[C@H]3C[C@H]46 [strychnine]
inactive: 1 nM -0.53% | 8.33 nM 0.64% | 100 nM 5.93% | 833.33 nM 3.93% | 10000 nM 1.26%

CO/N=C(\C(=O)N[C@@H]1C(=O)N2C(C(=O)OCOC(=O)C(C)(C)C)=C(C)CS[C@H]12)c1csc(N)n1 [cefetamet-pivoxil]
inactive: 1 nM -1.77% | 8.33 nM -0.88% | 100 nM -2.82% | 833.33 nM -0.78% | 10000 nM -2.04%

CC1(C)O[C@@H]2C[C@H]3[C@@H]4C[C@H](F)C5=CC(=O)C=C[C@]5(C)[C@H]4[C@@H](O)C[C@]3(C)[C@]2(C(=O)CO)O1 [flunisolide]
inactive: 1 nM -0.25% | 8.33 nM 0.14% | 100 nM -1.38% | 833.33 nM -0.29% | 10000 nM -0.97%

O=C(c1ccc(Nc2nccc(-c3cc4ccccc4s3)n2)cc1)N1CCC(N2CCCC2)CC1
inactive: 1 nM 2.48% | 8.33 nM 3.16% | 100 nM -1.73% | 833.33 nM 2.79% | 10000 nM -18.6%

Cc1csc(S(=O)(=O)N(CC(C)C)c2cc3c(cc2OCc2ccc(C(=O)O)cc2)CCC3)n1
inactive: 1 nM -2.46% | 8.33 nM -1.9% | 100 nM 3.16% | 833.33 nM 2.51% | 10000 nM 2.78%

Cc1cc(O)cc(C)c1Cl [chloroxylenol]
inactive: 1 nM -0.09% | 8.33 nM 1.72% | 100 nM -1.3% | 833.33 nM -0.83% | 10000 nM 0.1%
